Bioassay records from PubChem BioAssay.
Only a selection was taken, and hits are over-represented in it overall.
IL-1B inflam inh: inhibitors of inflammasome signaling (IL-1 beta secretion) | actives 4.7% (n = 360,000) | activity change, % at 57.5 µM | THP-1 LPS/ATP IL-1B secretion, AlphaLISA, 16 h; hits give low values; in the data active means activity change below about -50%; inconclusive means mostly about -30% to -49%
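THP-1 cells pretreated 1 hr with compounds (up to 57.5 uM final), then stimulated with LPS (250 ng/mL final) plus ATP (1.25 mM final); secreted IL-1B measured by AlphaLISA after 16 hr, decreased signal indicating inhibition.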
TDP1 cell noCPT: qHTS for Inhibitors of human tyrosyl-DNA phosphodiesterase 1 (TDP1): qHTS in cells in absence of CPT; DT40 Tdp1-/- hTDP1 cells, no CPT, ATP luminescence, 48 h; Potency, µM (doses to about 46.2 µM), actives largely listed as inhibitors; actives 15% (n = 420,000); further: nearly all actives have a fitted effect of over 55% in size
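No-CPT arm: Tdp1-/-;hTDP1 DT40 cells (400/well) plus compounds, incubated ≥48 hr at 37 °C. Readout CellTiter-Glo luminescence.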
TDP1 cell CPT: DT40-hTDP1 cell growth loss with CPT; AID 686979; chicken DT40 Tdp1-/-;hTDP1 cells + 20 nM CPT, ATP luminescence, 48 h; Potency, µM (doses to about 46.2 µM), hits mostly inhibitors; actives 12% (n = 420,000); further: nearly all actives have a fitted effect of over 55% in size
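Cell growth measured by CellTiter-Glo luminescence after a minimum 48 h, 37 C compound exposure with 20 nM CPT in Tdp1-knockout DT40 cells stably expressing hTDP1, seeded 400/well; qHTS titration format.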
HT1080 IDH1KD tx: kills HT-1080 cells with IDH1 knockdown | Potency, µM (highest dose often 46.1 µM), usual class: cytotoxic | HT-1080 IDH1 knockdown viability, ATP luminescence, 48 h | actives 2% (n = 360,000)
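% activity derives from luminescence (CellTiter-Glo), normalised to DMSO and no-cell wells. HT-1080-IDH1KD cells, 750/well, had 48 h compound exposure at 37 °C.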
ALOX12 inh: inhibitors of human 12S-lipoxygenase ALOX12 | P18054 | purified 12hLO, xylenol orange hydroperoxide absorbance | Potency, µM (top dose mostly 108 µM), hits mostly inhibitors | actives 1.1% (n = 580,000)
Target sequence (P18054 whole entry, looked up): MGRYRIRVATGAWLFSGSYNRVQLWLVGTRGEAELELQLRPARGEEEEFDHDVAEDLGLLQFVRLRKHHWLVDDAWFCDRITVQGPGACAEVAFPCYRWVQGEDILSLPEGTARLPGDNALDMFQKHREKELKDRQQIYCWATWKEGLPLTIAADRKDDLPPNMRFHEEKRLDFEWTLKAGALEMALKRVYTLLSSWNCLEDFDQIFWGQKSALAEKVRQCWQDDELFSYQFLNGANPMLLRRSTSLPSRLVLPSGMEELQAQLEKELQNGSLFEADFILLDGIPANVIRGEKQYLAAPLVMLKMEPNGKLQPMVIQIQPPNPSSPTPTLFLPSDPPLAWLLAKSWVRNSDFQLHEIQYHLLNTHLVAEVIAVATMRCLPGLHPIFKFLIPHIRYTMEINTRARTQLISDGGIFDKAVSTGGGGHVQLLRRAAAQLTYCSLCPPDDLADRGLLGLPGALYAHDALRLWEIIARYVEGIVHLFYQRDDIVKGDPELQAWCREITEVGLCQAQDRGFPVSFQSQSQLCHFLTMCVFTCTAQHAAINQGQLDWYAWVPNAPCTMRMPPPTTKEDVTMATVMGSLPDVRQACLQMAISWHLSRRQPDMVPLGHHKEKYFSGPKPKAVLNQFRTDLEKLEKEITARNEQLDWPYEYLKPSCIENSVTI
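Purified human 12hLO at 150 nM in 25 mM Hepes, 0.01% Triton X-100, pH 7.0, preincubated 15 min at room temperature with compound. Reaction started with 40 uM arachidonic acid, 30 min at room temperature. Hydroperoxide measured by Fe-xylenol orange, 573/405 nm absorbance ratio.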
HT1080-NT tox: kills 2HG-producing HT-1080-NT fibrosarcoma cells; AID 686970; actives 1.6% (n = 360,000); Potency, µM (doses to about 46.1 µM), usual class: cytotoxic; HT-1080-NT fibrosarcoma viability, CellTiter-Glo ATP luminescence, 48 h;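 further: NT is the 2HG producing partner of a matched IDH1 knockdown line; nearly all actives have a fitted effect of over 55% in size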
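HT-1080-NT fibrosarcoma cells (2HG-overproducing), 750 cells/well in RPMI with 5% FBS, dosed after 2 h and incubated 48 h at 37C. CellTiter-Glo luminescence normalized to DMSO and no-cell wells; concentration-response curves fitted and classed.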
Each line names hits and unclear results; the compound was inactive in the other large screens. Unless noted, the call rests on the fitted dose curve; in most records, active means well fitted curve in the direction sought with a large enough effect; inconclusive means small, poorly fitted or top-dose-only effect, or another doubt; inactive means no such curve, though single readings can be large; an effect the other way counts as inactive or inconclusive.

COc1ccc(CN2CCN(C(=O)c3c(-c4ccccc4)noc3C)CC2)cc1F	TDP1 cell noCPT 23.1µM, TDP1 cell CPT inconclusive
O=C(Cn1c(=O)n(-c2ccccc2)c(=O)c2sc3ccccc3c21)N1CCCC1	none (no result: IL-1B inflam inh, HT1080 IDH1KD tx, HT1080-NT tox)
COc1ccc(-c2c(-c3cc(OC)cc(OC)c3)n(C)c3ccc(-c4cnc(N)nc4)cc23)cc1	TDP1 cell noCPT inconclusive, ALOX12 inh inconclusive
Cc1ccc(CNC(=O)Cn2c(-c3cccs3)cc3cc(Cl)ccc32)cc1	TDP1 cell noCPT 23µM, TDP1 cell CPT inconclusive (no result: IL-1B inflam inh, HT1080 IDH1KD tx, HT1080-NT tox)
COc1ccc(-c2nc(CC(=O)NC3CCN(Cc4ccccc4)CC3)cs2)cc1OC	none (no result: IL-1B inflam inh, TDP1 cell noCPT, TDP1 cell CPT, HT1080 IDH1KD tx, HT1080-NT tox)
CCN1C(=O)C(O)(CC(=O)c2ccc(-n3cccc3)cc2)c2ccccc21 (configuration not stated)	TDP1 cell noCPT inconclusive, TDP1 cell CPT inconclusive
COc1cc(CNCc2cc(OC)c(OC)c(OC)c2)cc(OC)c1	TDP1 cell noCPT 23.1µM, TDP1 cell CPT 13µM, ALOX12 inh inconclusive
COc1ccc(-c2nn(-c3ccccc3)cc2C(=O)N(C)CC(=O)Nc2ccccc2Br)cc1	IL-1B inflam inh inconclusive, TDP1 cell noCPT inconclusive, TDP1 cell CPT 23µM
C=CCN(CC=C)S(=O)(=O)c1ccc(C(=O)Nc2nnc(COC)o2)cc1	TDP1 cell noCPT 16µM, TDP1 cell CPT inconclusive, HT1080 IDH1KD tx inconclusive
Cc1cc(C)cc(C(N)=Nc2cccc(C#N)c2)c1	TDP1 cell noCPT inconclusive
O=C(CCc1ncc(-c2c(F)cccc2F)o1)NCc1ccc2c(c1)OCO2	none (no result: IL-1B inflam inh, TDP1 cell noCPT, TDP1 cell CPT, HT1080 IDH1KD tx, HT1080-NT tox)
CCOC(=O)c1c(-c2ccccc2)csc1NC(=O)COc1ccc2c(C)cc(=O)oc2c1	TDP1 cell noCPT 12µM, TDP1 cell CPT inconclusive
Cc1cc(SCC#N)n2nc(C)c(-c3ccccc3)c2n1	IL-1B inflam inh -59.6
COc1cc2cc(CN(CCc3ccccc3C)C(=S)NCCCN(C)C)c(=O)[nH]c2cc1OC	TDP1 cell noCPT 16.4µM, TDP1 cell CPT inconclusive
CC(C)(NC(=O)c1cccs1)C(=O)N[C@@H]1CCOC[C@H]1OCC1CCC1	none (no result: IL-1B inflam inh, TDP1 cell noCPT, TDP1 cell CPT, HT1080 IDH1KD tx, HT1080-NT tox)
COc1cccc(Nc2nc(N)nc(CCl)n2)c1	TDP1 cell noCPT inconclusive, TDP1 cell CPT 13µM, HT1080 IDH1KD tx 10µM, HT1080-NT tox 7.3µM (no result: IL-1B inflam inh)
COc1cccc(C(=O)NCc2cccnc2Oc2ccc(C)nc2)c1C	none (no result: IL-1B inflam inh, TDP1 cell noCPT, TDP1 cell CPT, HT1080 IDH1KD tx, HT1080-NT tox)
CN(C)Cc1c(C(=O)N/N=C/c2cccc(OCc3ccc(F)cc3)c2)nnn1-c1nonc1N	none
CCCc1noc(-c2ccn3c(CNC(=O)c4ccccc4F)nnc3c2)n1	ALOX12 inh 50µM (no result: IL-1B inflam inh, TDP1 cell noCPT, TDP1 cell CPT, HT1080 IDH1KD tx, HT1080-NT tox)
CCc1nc2c(OCC3CCCCC3)cccn2c1N(C)C(=O)c1ccc(OC)cc1	TDP1 cell noCPT 18.4µM, TDP1 cell CPT 18.4µM, HT1080 IDH1KD tx inconclusive, ALOX12 inh inconclusive, HT1080-NT tox inconclusive (no result: IL-1B inflam inh)
CCn1cc(S(=O)(=O)c2ccc(Cl)cc2)c(=O)c2cc(F)c(N3CCOCC3)cc21	TDP1 cell noCPT 16µM, TDP1 cell CPT 26µM (no result: IL-1B inflam inh, HT1080 IDH1KD tx, HT1080-NT tox)
CC(C)CC1C(=O)N(Cc2cn(Cc3ccco3)nn2)CCS(=O)(=O)N1Cc1ccc(-c2cccc(CO)c2)cc1 (configuration not stated)	TDP1 cell noCPT 16µM, TDP1 cell CPT inconclusive, ALOX12 inh 22µM
Clc1nssc1=Nc1nncs1	IL-1B inflam inh -73, TDP1 cell noCPT 7.3µM, TDP1 cell CPT 5.8µM, ALOX12 inh 4.5µM
CCOC(=O)C1CCN(C(=O)c2c(-c3ccccc3)noc2C)CC1	IL-1B inflam inh -72.9
O=C1C2C3C=CC(C3)C2C(=O)N1CCc1ccccc1 (configuration not stated)	none
